# From PubChem BioAssay (NCATS)
# Records with an inconclusive call do not appear. A call without a number means that no potency is given here. Active and inactive are the calls of the source. Unless noted, calls come from the whole dose curve; as a rule, active = well fitted curve in the direction sought with a large enough effect; inconclusive = small, poorly fitted or top-dose-only effect, or another doubt; inactive = no such curve, though single readings can be large; an effect the other way counts as inactive or inconclusive.
# What was measured:
# [1] = qHTS for Inhibitors of the Functional Ribonucleoprotein Complex (vRNP) of Lassa (LASV) Arenavirus: Viability assay - alamar blue signal for LASV Primary Screen (AID 1347083; calls by dose curve; tested in HEK293 reporter line; note: nearly all actives have a fitted effect of over 80% in size)
# [2] = qHTS for Inhibitors of the Functional Ribonucleoprotein Complex (vRNP) of Lymphocytic Choriomeningitis Arenaviruses (LCMV): Viability assay - alamar blue signal for LCMV Primary Screen (AID 1347085; calls by dose curve; tested in HEK293 reporter line; note: nearly all actives have a fitted effect of over 80% in size)
# [3] = target: Nucleoprotein (Lymphocytic choriomeningitis virus (strain Armstrong)) (UniProt P09992); assay: qHTS for Inhibitors of the Functional Ribonucleoprotein Complex (vRNP) of Lymphocytic Choriomeningitis Arenaviruses (LCMV): LCMV Primary Screen - GLuc reporter signal (AID 1347086; calls by dose curve; note: nearly all actives have a fitted effect of over 70% in size)
# [4] = qHTS of pediatric cancer cell lines to identify multiple opportunities for drug repurposing: Primary screen for TC32 cells (AID 1347089); note: nearly all actives have a fitted effect of over 60% in size
# Procedure, shortened: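 Luminescent ATP read-out (CellTiter-Glo) of metabolically active TC32 cells after 48 h exposure. Concentration-response curves came from 11-point (MIPE, 0.78 nM–46 µM) or 8-point (NPC, 0.59 nM–46 µM) primary titrations; follow-up used 11 points.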
# [5] = qHTS of pediatric cancer cell lines to identify multiple opportunities for drug repurposing: Primary screen for DAOY cells (AID 1347090); note: nearly all actives have a fitted effect of over 55% in size
# Procedure, shortened: (§1)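 Cell viability, CellTiter-Glo luminescence; 500-1,000 cells/well, 8- or 11-point titration, 48 h compound exposure at 37 degrees C, 5% CO2. Controls: DMSO neutral, bortezomib 2.3 µM final as positive.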
# [6] = qHTS of pediatric cancer cell lines to identify multiple opportunities for drug repurposing: Primary screen for SJ-GBM2 cells (AID 1347091)
# Procedure, shortened: as §1
# [7] = qHTS of pediatric cancer cell lines to identify multiple opportunities for drug repurposing: Primary screen for A673 cells (AID 1347092); note: nearly all actives have a fitted effect of over 45% in size
# Procedure, shortened: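 Cell viability of A673 measured by CellTiter-Glo ATP luminescence after 48 hours compound exposure. Dilution series spanned 0.78 nM to 46 µM (MIPE, 11-point) or 0.59 nM to 46 µM (NPC, 8-point); bortezomib 2.3 uM positive control.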
# [8] = qHTS of pediatric cancer cell lines to identify multiple opportunities for drug repurposing: Primary screen for BT-37 cells (AID 1347094)
# Procedure, shortened: (§2)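 Plated cells (500-1,000 per well, growth media) were allowed to settle for 5 hours, treated with compound dilutions for 48 hours, then lysed with CellTiter-Glo for 15 min at room temperature before luminescence reading.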
# [9] = qHTS of pediatric cancer cell lines to identify multiple opportunities for drug repurposing: Primary screen for NB-EBc1 cells (AID 1347095)
# Procedure, shortened: as §2
# [10] = qHTS of pediatric cancer cell lines to identify multiple opportunities for drug repurposing: Primary screen for SK-N-MC cells (AID 1347093)
# Procedure, shortened: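 Metabolically active cells were quantified by ATP-dependent luminescence (CellTiter-Glo, 15 min at room temperature) following 48 h treatment. Cells had been plated at 500-1,000 per well and settled for 5 h beforehand.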
# Potency is the fitted concentration of half-maximal effect.
# Chain of Nucleoprotein (Lymphocytic choriomeningitis virus (strain Armstrong)) (P09992 whole entry, looked up): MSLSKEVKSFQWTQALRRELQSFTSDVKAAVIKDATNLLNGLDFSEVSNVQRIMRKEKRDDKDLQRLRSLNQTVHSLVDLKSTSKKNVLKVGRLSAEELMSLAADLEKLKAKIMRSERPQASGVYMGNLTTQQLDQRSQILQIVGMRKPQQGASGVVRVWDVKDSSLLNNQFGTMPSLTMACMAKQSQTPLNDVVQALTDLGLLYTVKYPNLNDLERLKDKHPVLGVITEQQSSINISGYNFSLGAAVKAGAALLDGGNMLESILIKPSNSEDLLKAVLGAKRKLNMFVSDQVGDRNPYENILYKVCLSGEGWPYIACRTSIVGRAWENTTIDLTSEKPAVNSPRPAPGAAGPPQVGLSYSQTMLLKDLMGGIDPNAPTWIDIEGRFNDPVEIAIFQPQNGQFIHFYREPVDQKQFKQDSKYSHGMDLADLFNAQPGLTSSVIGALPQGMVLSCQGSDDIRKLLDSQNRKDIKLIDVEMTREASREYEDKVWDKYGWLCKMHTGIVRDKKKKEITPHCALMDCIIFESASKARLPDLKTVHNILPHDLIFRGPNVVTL
SMILES,Potency [1],Potency [2],Potency [3],Potency [4],Potency [5],Potency [6],Potency [7],Potency [8],Potency [9],Potency [10]
CC(C)(C)C(O)C(Oc1ccc(Cl)cc1)n1cncn1 (configuration not stated),inactive,inactive,inactive,inactive,inactive,inactive,inactive,inactive,inactive,
C=C1C[C@H]2[C@H]3CCC(=O)[C@@]3(C)CC[C@@H]2[C@@]2(C)C=CC(=O)C=C12,inactive,inactive,inactive,inactive,inactive,inactive,,,inactive,
CCOC(=O)c1cncn1[C@H](C)c1ccccc1,inactive,inactive,inactive,inactive,inactive,inactive,inactive,inactive,inactive,
CSCC[C@@H](NC(=O)[C@@H](Cc1ccccc1)NC(=O)CNC(=O)CNC(=O)[C@@H](N)Cc1ccc(O)cc1)C(=O)O,inactive,inactive,inactive,inactive,inactive,inactive,inactive,inactive,inactive,
Cc1ccccc1-n1c(Cn2ncc3c(N)ncnc32)nc2cccc(C)c2c1=O,485 nM (active),137 nM (active),193 nM (active),7390 nM (active),93.5 nM (active),7.4 nM (active),,,93.5 nM (active),13.2 nM (active)
CCOC(=O)Nc1ccc(NCc2ccc(F)cc2)cc1N,5440 nM (active),1370 nM (active),1530 nM (active),inactive,inactive,inactive,18700 nM (active),,inactive,
CCCC[N+]1(C)[C@H]2CC(OC(=O)[C@H](CO)c3ccccc3)C[C@H]1[C@H]1O[C@H]12 (some centres not stated),inactive,inactive,inactive,inactive,inactive,inactive,inactive,,inactive,
O=c1[nH]c2ccc(Cl)cc2c(N[C@@H]2CN3CCC2CC3)c1-c1nc2ccccc2[nH]1,122 nM (active),217 nM (active),863 nM (active),930 nM (active),743 nM (active),46.9 nM (active),296 nM (active),,41.8 nM (active),
O=C(O)CNC(=O)c1c(O)c2ccccc2n(Cc2ccccc2)c1=O,inactive,inactive,inactive,inactive,inactive,inactive,,inactive,,
O=C(O)C(Cl)Cl,inactive,inactive,inactive,inactive,inactive,inactive,inactive,inactive,inactive,
CC(=CCCC1=CCC(C2=CC(=O)OC2O)OC1O)CCC1=C(C)CCCC1(C)C (configuration not stated),inactive,inactive,inactive,inactive,inactive,inactive,inactive,,inactive,
C1=C2CCCN[C@H]2[C@@H]2C[C@H]1[C@@H]1CCCCN1C2,inactive,inactive,inactive,inactive,inactive,inactive,,inactive,inactive,
Oc1ccc2c3c1O[C@H]1[C@@H](O)C=C[C@H]4[C@@H](C2)NCC[C@@]341,inactive,inactive,inactive,inactive,inactive,inactive,inactive,,inactive,
CC(O)CN1CCN(CC(=O)[O-])CCN(CC(=O)[O-])CCN(CC(=O)[O-])CC1.[Gd+3] (configuration not stated),inactive,inactive,inactive,inactive,inactive,inactive,inactive,,inactive,
COc1cc2cc(c1Cl)N(C)C(=O)C[C@H](OC(=O)C(C)C)[C@]1(C)O[C@H]1[C@H](C)[C@@H]1C[C@@](O)(NC(=O)O1)[C@H](OC)C=CC=C(C)C2,inactive,inactive,inactive,208 nM (active),,1 nM (active),1 nM (active),3850 nM (active),1 nM (active),
O=C1CCC[C@@H]2[C@H]3CCCN4CCC[C@@H](CN12)[C@@H]34,inactive,inactive,inactive,,inactive,inactive,inactive,inactive,inactive,inactive
CC[C@H](CO)Nc1nc(NCc2ccccc2)c2ncn(C(C)C)c2n1,15300 nM (active),,inactive,,,,,,,
CCc1c(C(=O)C(N)=O)c2c(OCC(=O)O)cccc2n1Cc1ccccc1,inactive,inactive,inactive,inactive,,inactive,,inactive,inactive,
Cc1ccccc1-n1c(Cn2cnc3c(N)ncnc32)nc2cccc(C)c2c1=O,1530 nM (active),1930 nM (active),,1310 nM (active),1480 nM (active),187 nM (active),590 nM (active),3850 nM (active),743 nM (active),20.9 nM (active)
CCCN1CCO[C@@H]2c3cc(O)ccc3OC[C@@H]21,inactive,inactive,inactive,inactive,inactive,,,,16600 nM (active),
Nc1cc(C(F)(F)F)c(-c2cc(N3CCOCC3)nc(N3CCOCC3)n2)cn1,1220 nM (active),,685 nM (active),,,,,,,

SMILES,Potency [1],Potency [2],Potency [3],Potency [4],Potency [5],Potency [6],Potency [7],Potency [8],Potency [9],Potency [10]
CN1CCN(c2ccc([N+](=O)[O-])c3no[n+]([O-])c23)CC1,inactive,inactive,inactive,inactive,,23500 nM (active),23500 nM (active),,,18700 nM (active)
CC(=Cc1csc(C)n1)[C@@H]1C[C@H]2O[C@@H]2CCC[C@H](C)[C@@H](O)[C@@H](C)C(=O)C(C)(C)[C@@H](O)CC(=O)O1,inactive,inactive,inactive,1.2 nM (active),,1 nM (active),,,1 nM (active),
C[C@H]1CCCC=CC2C[C@H](O)C[C@@H]2[C@H](O)C=CC(=O)O1 (some centres not stated),24.3 nM (active),19.3 nM (active),10.9 nM (active),13.1 nM (active),,1 nM (active),,,1 nM (active),1 nM (active)
COc1nn(CSP(=S)(OC)OC)c(=O)s1,inactive,inactive,,inactive,,,,,,
CCOP(=O)(OCC)C(C)NC(=O)N(CCCl)N=O (configuration not stated),inactive,inactive,inactive,inactive,inactive,,inactive,inactive,,inactive
CC[C@H]1C=CC=CC[C@@H](C)[C@H](O)[C@@](C)(O)C(=O)[C@@H](C)[C@H](O)[C@@H](C)C(=O)[C@@H](C)[C@H](O)[C@@H](C)C=CC(=O)O[C@@H]2[C@@H](C)[C@H](CC1)O[C@]1(CC[C@H](C)[C@H](C[C@@H](C)O)O1)[C@H]2C,86.3 nM (active),96.8 nM (active),76.9 nM (active),,3.7 nM (active),264 nM (active),,2.2 nM (active),13.2 nM (active),
O=[N+]([O-])c1c2ccccc2cc2ccccc12,inactive,inactive,inactive,inactive,,inactive,,,,
COC1=C[C@@H]2[C@@H]3Cc4ccc(OC)c(O)c4[C@]2(CCN3C)CC1=O,19300 nM (active),21700 nM (active),6110 nM (active),inactive,,,1480 nM (active),,20900 nM (active),13200 nM (active)
COc1cc([C@@H]2c3cc4c(cc3[C@@H](O)C3COC(=O)C32)OCO4)cc(OC)c1O (some centres not stated),86.3 nM (active),172 nM (active),153 nM (active),370 nM (active),,14.8 nM (active),37.2 nM (active),,6.6 nM (active),46.9 nM (active)
CCO/N=C(\CC)C1=C(O)CC(c2c(C)cc(C)cc2C)CC1=O (configuration not stated),inactive,inactive,inactive,inactive,inactive,,inactive,inactive,inactive,
N=c1c2c(-c3ccccc3)c(-c3ccccc3)n(Cc3ccccc3)c2ncn1C1CCC(O)CC1 (configuration not stated),1090 nM (active),544 nM (active),1720 nM (active),,inactive,18700 nM (active),18700 nM (active),968 nM (active),590 nM (active),16600 nM (active)
CCCCCC[C@H]1C(=O)O[C@H](C)[C@H](NC(=O)c2cccc(NC=O)c2O)C(=O)O[C@@H](C)[C@@H]1OC(=O)CC(C)C,4320 nM (active),4850 nM (active),1220 nM (active),,37.2 nM (active),187 nM (active),296 nM (active),,23.5 nM (active),
O=C(NCC1CCOCC1)c1cnc(Nc2ccc(Cl)cc2Cl)nc1C(F)(F)F,inactive,inactive,inactive,inactive,18700 nM (active),,18700 nM (active),,,3320 nM (active)
CC1(N2CCC(n3c([C@@H]4CCCNC4)nc4ccccc43)CC2)CCCCCCC1,inactive,inactive,inactive,inactive,inactive,,11800 nM (active),,inactive,
CCNC(=O)C[C@@H]1N=C(c2ccc(Cl)cc2)c2cc(OC)ccc2-n2c(C)nnc21,3060 nM (active),1220 nM (active),1220 nM (active),,5900 nM (active),5900 nM (active),590 nM (active),7690 nM (active),10500 nM (active),1320 nM (active)
CCNC(=O)CC1N=C(c2ccc(Cl)cc2)c2cc(OC)ccc2-n2c(C)nnc21 (configuration not stated),7690 nM (active),1530 nM (active),2430 nM (active),inactive,,,2960 nM (active),,20900 nM (active),
ClC1=C(Cl)[C@]2(Cl)[C@@H]3[C@@H]4C[C@@H]([C@H]5O[C@@H]45)[C@@H]3[C@@]1(Cl)C2(Cl)Cl,inactive,inactive,inactive,inactive,38600 nM (active),,,,,19300 nM (active)
C[C@]12CC[C@H](O)CC1=CC[C@H]1[C@H]3CCC(=O)[C@@]3(C)CC[C@@H]12,inactive,inactive,inactive,inactive,23500 nM (active),,18700 nM (active),,,16600 nM (active)
CCCN(CCC)c1c([N+](=O)[O-])cc(S(N)(=O)=O)cc1[N+](=O)[O-],inactive,inactive,inactive,,48600 nM (active),43300 nM (active),,,30600 nM (active),
O=[N+]([O-])c1ncc[nH]1,inactive,inactive,inactive,inactive,,inactive,inactive,inactive,inactive,inactive
CC(C)Oc1cccc(NC(=O)c2ccccc2C(F)(F)F)c1,inactive,inactive,,inactive,inactive,,inactive,inactive,,
